Among all 360,000 compounds or so, about 3,700 (1%) were called active. Rule as the data show it: active = activation above about 30%; inactive = the rest. The entries come from a sample that favours actives as a whole.

This is an account of results in PubChem BioAssay AID504660 (National Center for Advancing Translational Sciences (NCATS), 2011).

Chain of D(1A) dopamine receptor (Homo sapiens) (P21728 whole entry, looked up): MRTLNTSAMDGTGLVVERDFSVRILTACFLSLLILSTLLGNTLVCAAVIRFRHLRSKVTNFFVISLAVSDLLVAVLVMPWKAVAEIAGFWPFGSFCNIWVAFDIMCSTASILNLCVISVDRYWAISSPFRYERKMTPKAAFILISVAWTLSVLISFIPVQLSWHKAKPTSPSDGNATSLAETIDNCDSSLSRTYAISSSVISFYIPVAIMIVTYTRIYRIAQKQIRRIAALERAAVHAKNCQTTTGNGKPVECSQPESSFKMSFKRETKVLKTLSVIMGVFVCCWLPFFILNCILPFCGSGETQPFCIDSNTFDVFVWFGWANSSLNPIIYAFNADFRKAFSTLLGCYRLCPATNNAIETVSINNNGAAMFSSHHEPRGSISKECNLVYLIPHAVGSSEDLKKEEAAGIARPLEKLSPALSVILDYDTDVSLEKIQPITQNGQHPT

This experiment concerns the target D(1A) dopamine receptor (Homo sapiens) (UniProt P21728). The experiment is described as follows: Allosteric Agonists of the Human D1 Dopamine Receptor: qHTS. Also: 0% is about no effect. The following applies: HEK293 T-REx D1 cells, calcium flux, agonist mode; at 2 µM; hits give high values. The method in brief: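 Agonism was scored from calcium flux recorded over 180 s (1 read/s) after pintool compound addition, following a 10-cycle baseline. Cells were inducible force-coupled HEK293 TREx D1, plated overnight at 30 C and loaded with no-wash calcium dye.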
On the technique in general: In qHTS, concentration-response curves come from the screen itself.
For `CN(C)c1ccc(C(CNS(=O)(=O)c2cc(F)ccc2F)N2CCOCC2)cc1` (stereo unspecified), the activation was 5.52% (inactive).

Take `CCC(=O)Nc1ccc2nc(SCC(=O)N3CCc4ccccc43)sc2c1`: the activation was 4.11% (inactive).

As for `O=C(C1CCC(Cn2c(=O)c3sccc3n(Cc3ccccc3F)c2=O)CC1)N1CCCCC1` (stereo unspecified), the activation was 1.57% (inactive).

`NC(=O)c1ccc(NC(=O)COC(=O)c2c3c(nc4ccccc24)/C(=C\c2ccc4c(c2)OCO4)CCC3)cc1`: the activation is 51.7% (active).

Turning to `COc1cccc(CN(C)CC(O)COC(c2ccccc2)c2ccccc2C)c1` (stereo unspecified), the activation is 5.2% (inactive).

As for `O=C(/C=C/c1ccc(OCc2c(F)cccc2Cl)cc1)N1CCOCC1`, the activation was 59.7% (active).

Turning to `COc1ccc(-c2noc(CSc3nc4ccc(C)cc4[nH]3)n2)cc1`, the activation was 5.23% (inactive).

On to `CC(NC(=S)Nc1ccc(S(N)(=O)=O)cc1)c1ccc2c(c1)OCO2` (stereo unspecified), for which the activation was 3.07% (inactive).

Turning to `COc1cccc(NS(=O)(=O)c2ccc3[nH]cc(C(=O)NCCCOC(C)C)c(=O)c3c2)c1`, the activation was 122% (active).

In the case of `Cc1cccc(OCCSc2nc3ccc(NC(=O)COc4ccccc4C)cc3s2)c1`, the activation was 14.8% (inactive).

For `CCn1cc(C(=O)NCc2ccccc2)c(=O)c2cc(S(=O)(=O)N3CCCCC3)ccc21`, the activation was 1.41% (inactive).

Regarding `N#C/C=C(/c1ccc(F)cc1)N1CCOCC1`, the activation was 5.96% (inactive).

`CCCCCCn1nnc2sc(-c3ccccc3)cc2c1=O`: the activation is 2.52% (inactive).

`Cc1nn(-c2ccc(N3CCCCC3)nn2)c(C)c1CCC(=O)NCc1ccccc1F`: the activation was -0.954% (inactive).

Turning to `CC(C)c1ccccc1OCC(O)CN(CC(O)COc1cccc2ccccc12)C(C)C` (stereo unspecified), the activation is 6.15% (inactive).

As to `Cc1ccc(C(=O)OCC(=O)Nc2ccc(Cl)cn2)cc1S(=O)(=O)N1CCOCC1`, the activation is 5.99% (inactive).

As to `Cc1ccc(C(=O)NCCSc2c(C)[nH]c3ccccc23)cc1C`, the activation is 2.99% (inactive).

`Cc1ccc(NC(=O)Cc2ccc(NC(=O)N3CCCCc4ccccc43)cc2)cc1`: the activation was 4.12% (inactive).

On to `CCOC(=O)c1cc(NC(=O)SCC(=O)O)c(C)nc1C`, for which the activation is 1.84% (inactive).

`COCCCNCCOCCOc1ccc(Cl)cc1Br`: the activation was 13.2% (inactive).

Turning to `CCOC(=O)c1c(S(=O)(=O)NCC(=O)Nc2ccc(Cl)c(C(F)(F)F)c2)c(C)n(C)c1C`, the activation was 6.5% (inactive).

As to `O=C(NCc1ccc2c(c1)CCN2C(=O)c1ccccc1)c1ccccc1`, the activation is 2.65% (inactive).

For the compound `Cc1ccccc1CNC(=O)Cn1c(C)c2cnn(-c3ccccc3)c(=O)c2c1C`, the activation was 3.52% (inactive).

`Cc1nc(SCCOc2ccc(Cl)cc2)[nH]c(=O)c1Cc1ccccc1`: the activation is -1.18% (inactive).

On to `O=C(N1CCOCC1)N1CCOCC1`, for which the activation is 2.44% (inactive).

With `COc1ccccc1Nc1c2c(nc3ccc(NC(=O)/C=C/c4cc(OC)c(OC)c(OC)c4)cc13)CCCC2`, the activation is -0.5% (inactive).

In the case of `CCOc1ccc(Cn2nnc(C(=O)NCc3ccccc3)c2N)cc1`, the activation is 36.7% (active).

On to `O=c1c(-c2ccc(Cl)cc2)[n+]([O-])c2ccccc2n1OCc1nc2ccccc2[nH]1`, for which the activation is -0.955% (inactive).

On to `COc1ccc(C(=O)NC(=O)CSc2nnc(-c3ccco3)n2-c2ccccc2)cc1`, for which the activation is 1% (inactive).

Consider `COc1cc(CNCc2ccc(OC)c3ccccc23)cc(OC)c1OC`, for which the activation was 36.9% (active).

For `CN(Cc1ccccc1)CC(O)COc1ccc(CNCc2cc3ccccc3s2)cc1` (stereo unspecified), the activation is 36.8% (active).

With `COc1ccc(Cl)cc1NC(=O)CSc1nc(=O)[nH]c2c1CCCC2`, the activation was 6.85% (inactive).

Consider `CCOc1cccc2cc(-c3cn4c(n3)sc3cc(C)ccc34)c(=O)oc12`, for which the activation is 0.779% (inactive).

For `Cc1c(-c2nsc(NC(=O)c3cccc(Cl)c3)n2)nnn1-c1ccccc1C(F)(F)F`, the activation is 6.51% (inactive).

Turning to `CCN(CC)C(=O)CSc1nc2cc3c(cc2c(=O)n1CCCC(=O)NCc1ccc2c(c1)OCO2)OCO3`, the activation is 0.699% (inactive).

`C=CCC(NC(=O)Cc1ccccc1)C(=O)NCCC` (stereo unspecified): the activation is -1.62% (inactive).

On to `COc1ccc(C(=O)Nc2cccc(C(=O)OCc3cc(=O)n4c5c(sc4n3)CCCC5)c2)cc1`, for which the activation is 0.659% (inactive).

As to `OCCn1c(-c2ccccc2)csc1=Nc1ccccc1`, the activation was 0.78% (inactive).

`N=c1c2c(-c3ccccc3)c(-c3ccccc3)n(Cc3ccccc3)c2ncn1CCCO`: the activation is 112% (active).

Turning to `O=C(Nc1ccc2nc(SCC(=O)N3CCCc4ccccc43)sc2c1)c1ccc(F)cc1`, the activation is 5.54% (inactive).

As for `CCN(CC)c1ccc(NC(=O)CN2CCN(CC(=O)Nc3ccc(Cl)cc3)CC2)cc1`, the activation is 2.48% (inactive).

With `Cc1ccc(NC(=O)c2cn3c4c(ccc(Cl)c4c2=O)OC(C)C3)cc1C` (stereo unspecified), the activation is 2.01% (inactive).

As to `COc1ccc(Cl)cc1N(C)C(=O)c1cc2c(=O)oc3ccc(C)cc3c2s1`, the activation was 1.68% (inactive).

Regarding `COc1cc(NS(=O)(=O)c2cccs2)cc(OC)c1`, the activation was -0.545% (inactive).

On to `CCn1cc(CN2CCC(C(=O)Nc3cccc(-c4cccc(Cl)c4)c3)CC2)c(C)n1`, for which the activation was 17.5% (inactive).

For `CCOc1ccc(-n2c(C)nc3c(cnn3-c3ccc(C)cc3)c2=O)cc1`, the activation was 0.209% (inactive).

In the case of `COc1cc(C(=S)NCc2ccccc2)cc(Br)c1O`, the activation is 1.7% (inactive).

Take `COc1ccc(-c2cc(-c3ccc(F)cc3)nc3c2COc2ccccc2-3)cc1`: the activation was -0.494% (inactive).

Take `CCc1cc(C(=O)c2ccc(OC)cc2)c(NC(=O)CN2CCN(C)CC2)s1`: the activation was 32.2% (active).

As to `CC(C)c1ccc(NS(=O)(=O)c2ccc3[nH]cc(C(=O)NC4CCCC4)c(=O)c3c2)cc1`, the activation is 5.71% (inactive).

For `c1ccc(C[C@H]2CNCCN2CCC23CC4CC(CC(C4)C2)C3)cc1`, the activation is 39.5% (active).

Regarding `CCOC(=O)C1CCCN(C(=O)Cn2ncc3c(C)n(Cc4ccc(F)cc4)c(C)c3c2=O)C1` (stereo unspecified), the activation was 5.3% (inactive).

With `CCOC(=O)c1cc2ccccc2nc1C`, the activation was 31.8% (active).

As to `N#CN1CCC(NS(=O)(=O)c2cccc(F)c2)C1` (stereo unspecified), the activation is 0.986% (inactive).

Consider `Oc1ccc(Cl)cc1C1C=C(c2ccc3c(c2)OCO3)NC(c2ccc(F)c(Br)c2)N1` (stereo unspecified), for which the activation is 16.4% (inactive).

`Cc1cccc(N2CCN(C(=O)CCSCc3ccccc3F)CC2)c1C`: the activation is 1.3% (inactive).
